Bioassay records deposited in PubChem BioAssay by National Center for Advancing Translational Sciences (NCATS).
In the library only some 2.8% were active in any assay of this set; here they are far more common.
Pol iota inh: inhibitors of human DNA polymerase iota | Pol iota fluorescent replication assay, 10 min | Potency, µM (doses to about 115 µM), usual class: inhibitors | 1% of 390,000 active
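Fluorescent replication assay read twice, at 0 min and 10 min after adding 50 nM (final) substrate. Enzyme (10 nM) and compounds were first incubated 15 min at room temperature; enzyme-free buffer wells were negative controls.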
Pol kappa inh-1: blocks human DNA polymerase kappa activity. Q9UBT6. purified Pol kappa, fluorescent DNA synthesis assay, 10 min. Potency, µM (series often up to 107 µM), actives largely listed as inhibitors. 0.53% of 400,000 active. AID 588579
Target sequence (Q9UBT6 whole entry, looked up): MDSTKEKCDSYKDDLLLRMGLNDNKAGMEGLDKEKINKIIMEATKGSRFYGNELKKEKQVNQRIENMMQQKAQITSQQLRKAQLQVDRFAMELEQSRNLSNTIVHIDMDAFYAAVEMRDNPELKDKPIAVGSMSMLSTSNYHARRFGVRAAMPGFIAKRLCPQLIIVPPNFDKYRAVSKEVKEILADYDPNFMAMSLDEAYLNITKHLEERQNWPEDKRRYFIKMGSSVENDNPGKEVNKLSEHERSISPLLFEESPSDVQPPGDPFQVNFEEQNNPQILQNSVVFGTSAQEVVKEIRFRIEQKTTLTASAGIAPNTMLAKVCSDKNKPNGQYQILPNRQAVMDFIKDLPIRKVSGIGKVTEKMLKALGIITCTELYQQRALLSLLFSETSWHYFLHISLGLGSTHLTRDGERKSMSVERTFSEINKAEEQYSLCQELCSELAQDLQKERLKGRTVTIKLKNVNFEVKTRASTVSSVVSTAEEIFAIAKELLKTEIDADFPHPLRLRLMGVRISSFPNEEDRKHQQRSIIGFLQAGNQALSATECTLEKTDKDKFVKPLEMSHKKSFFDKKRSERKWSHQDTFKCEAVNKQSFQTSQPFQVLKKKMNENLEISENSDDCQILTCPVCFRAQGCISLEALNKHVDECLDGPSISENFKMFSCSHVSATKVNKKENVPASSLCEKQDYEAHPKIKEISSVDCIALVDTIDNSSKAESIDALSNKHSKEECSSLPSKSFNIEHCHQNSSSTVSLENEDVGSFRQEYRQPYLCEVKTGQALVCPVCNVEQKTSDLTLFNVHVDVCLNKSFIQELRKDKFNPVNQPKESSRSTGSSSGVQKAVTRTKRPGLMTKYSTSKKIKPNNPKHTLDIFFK
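50 nM final substrate added after 15 min RT preincubation of 10 nM Pol kappa with compound; fluorescence read at 0 and 10 min.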
Pol eta inh-1: DNA polymerase eta (human) inhibition; Q9Y253; recombinant Pol eta, fluorescent DNA replication assay; Potency, µM (series often up to 114 µM), most hits filed as inhibitors; 1.2% of 390,000 active; AID 588591
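Fluorescent replication assay: 50 nM final substrate added after a 15 min room-temperature compound preincubation with 10 nM enzyme. Signal taken at 0 min and again at 10 min.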
POLB inh: inhibitors of human DNA polymerase beta; P06746; Pol beta primer extension/strand displacement, fluorescence kinetic; Potency, µM (doses to about 114 µM), usual class: inhibitors; 1.3% of 340,000 active; AID 485314
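Human Pol beta at 10 nM; strand-displacement substrate 50 nM final. Compound exposure 15 min at room temperature before start, reaction 10 min at room temperature.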
PI5P4K alpha inh: inhibitors of human PI5P4K alpha. P48426. PI5P4Kalpha enzyme, ADP-Glo luminescence, 60 min; stronger effect = lower value. max response, %. 1.2% of 330,000 active; active = max response of -50% or lower; inconclusive = between -30% and -50%; inactive = -30% or higher; note: value at the top dose of about 77 µM
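ADP-Glo luminescence end-point read after a 60 min room-temperature kinase reaction of PI5P4Kalpha plus substrate, initiated with ATP at 5 microM final. Buffer: 0.038 M HEPES pH 7.4, EGTA, 0.1% CHAPS, 5% DMSO.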
WRN inhibitor: blocks human WRN helicase | WRN helicase unwinding, fluorescent forked duplex, kinetic | Q14191 | Potency, µM (doses to about 114 µM), hits mostly inhibitors | 0.46% of 360,000 active; note: nearly all actives have a fitted effect of over 55% in size
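Screening of the MLSMR collection measured strand separation of a quenched forked DNA duplex (100 nM) by 20 nM WRN with 2 mM ATP, all final. Compounds were preincubated with enzyme 15 min at room temperature.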
GALK confirm: galactokinase (human) inhibition, confirmation | shares compounds with Pol eta inh-1 | purified GALK, Kinase-Glo ATP depletion luminescence | Potency, µM (series often up to 115 µM), hits mostly inhibitors | 70% of 150 active | AID 2015
Redox cycling: generates H2O2 by redox cycling, flagging GALK artifacts | shares compounds with Pol eta inh-1 | Phenol red-HRP H2O2 redox cycling, absorbance 600 nm | Potency, µM (titrated, usually from 115 µM), actives largely listed as inhibitors | 40% of 150 active
HEK293 tox: reduces HEK-293 cell viability in GALK counter-screen. Potency, µM (titrated, usually from 46.1 µM), hits mostly inhibitors. 10% of 170 active. shares compounds with Pol eta inh-1. HEK-293 viability, ATP luminescence (CellTiter-Glo), 24/48 h. AID 2547
Pol kappa inh-2: confirmation of human DNA polymerase kappa inhibitors. shares compounds with Pol eta inh-1. purified Pol-kappa, fluorescent strand-displacement substrate. Potency, µM, actives largely listed as inhibitors. 76% of 920 active. AID 720501
Pol eta inh-2: confirmation of human DNA polymerase eta inhibitors. shares compounds with Pol eta inh-1. Pol eta primer extension, TAMRA/BHQ fluorescence, 10 min. Potency, µM, most hits filed as inhibitors. 64% of 2,600 active
Numbers stand for hits; [ ] = dose if it differs, or a comment. Unless noted, calls come from the whole dose curve; as a rule, active = well fitted curve in the direction sought with a large enough effect; inconclusive = small, poorly fitted or top-dose-only effect, or another doubt; inactive = no such curve, though single readings can be large; an effect the other way counts as inactive or inconclusive.

Cc1ccc(C(=O)NCc2occc2C(=O)O)o1 was read as Pol iota inh inconclusive, Pol kappa inh-1 inconclusive, Pol eta inh-1 28µM, POLB inh 20µM, WRN inhibitor inactive[11.6 µM], Pol kappa inh-2 24 and Pol eta inh-2 30.
For COc1cc(NC(=O)c2ccc3c(SCC(=O)O)c4c(nc3c2)CCC4)cc(OC)c1OC the results were Pol iota inh inconclusive, Pol kappa inh-1 inconclusive, Pol eta inh-1 18µM, POLB inh inactive, PI5P4K alpha inh inactive, WRN inhibitor inactive[11.6 µM] and Pol eta inh-2 54.
`CS(=O)(=O)N1CC(C(=O)O)Oc2ccc(CC(=O)O)cc21` (stereo not given) gave Pol iota inh inconclusive, Pol kappa inh-1 inactive, Pol eta inh-1 18µM, POLB inh inconclusive, PI5P4K alpha inh inactive, WRN inhibitor inactive and Pol eta inh-2 30.
Screening CCn1cc2nc(SCc3cc(C)ccc3C)n(Cc3ccc(C)cc3)c(=O)c2n1 returned Pol iota inh inactive, Pol kappa inh-1 inactive, Pol eta inh-1 inactive and POLB inh inactive.
Screening CC(=O)NNC(=O)CSc1nnc(-c2ccccc2)c(-c2ccccc2)n1 returned Pol iota inh inconclusive, Pol kappa inh-1 inconclusive, Pol eta inh-1 14µM, POLB inh inactive, PI5P4K alpha inh inactive, WRN inhibitor inactive, Pol kappa inh-2 19 and Pol eta inh-2 7.6.
`COc1ccccc1C(NC(C)=O)c1cc(Cl)c2cccnc2c1O` (stereo not given) gave Pol iota inh inactive, Pol kappa inh-1 inactive, Pol eta inh-1 inactive, POLB inh inactive, PI5P4K alpha inh inactive and WRN inhibitor inactive.
CC(=O)Oc1cccc(/C=c2\sc3nc(-c4ccco4)nn3c2=O)c1 was read as Pol iota inh inconclusive, Pol kappa inh-1 inconclusive, Pol eta inh-1 13µM, POLB inh 22µM, PI5P4K alpha inh inactive, WRN inhibitor inconclusive and Pol eta inh-2 48.
Screening O=C(O)CCc1ccc(-c2cccs2)n1CCC(=O)O returned Pol iota inh inconclusive, Pol kappa inh-1 inconclusive, Pol eta inh-1 10µM, POLB inh 22µM, PI5P4K alpha inh inactive, WRN inhibitor inactive and Pol eta inh-2 inconclusive.
Screening CCC1CN(C(=O)N2CCC(C(=O)NCCC3=CCCCC3)CC2)c2ccccc2O1 (stereo not given) returned Pol iota inh inactive, Pol kappa inh-1 inactive, Pol eta inh-1 inactive and POLB inh inactive.
COc1ccc(C)cc1NC(=O)C(=O)NCC(c1cccnc1)N1CCN(c2ccccc2F)CC1 (stereo not given) was read as Pol iota inh inactive, Pol kappa inh-1 inactive, Pol eta inh-1 inactive and POLB inh inactive.
COc1cccc(NC(=O)c2oc3ccc(S(=O)(=O)N(C)C4CCCCC4)cc3c2C)c1 was read as Pol iota inh inactive, Pol kappa inh-1 inactive, Pol eta inh-1 inactive and POLB inh inactive.
COC(=O)c1c(C)sc(-c2c(-c3ccc4c(c3)OCCO4)[nH]c3c2c(=O)[nH]c(=O)n3C)c1O was read as Pol iota inh inactive, Pol kappa inh-1 inactive, Pol eta inh-1 inconclusive and POLB inh inactive.
`Cc1c(C2=CCN(S(=O)(=O)c3ccc(Br)cc3)CC2)c2ccccc2n1C` gave Pol iota inh inactive, Pol kappa inh-1 inactive, Pol eta inh-1 inactive, POLB inh inactive, PI5P4K alpha inh inactive and WRN inhibitor inconclusive.
For Cc1oc(C(=O)O)cc1COc1ccc2c3c(c(=O)oc2c1)CCC3 the results were Pol iota inh inactive, Pol kappa inh-1 inconclusive, Pol eta inh-1 18µM, POLB inh 35µM, PI5P4K alpha inh inactive, WRN inhibitor inactive and Pol eta inh-2 inconclusive.
For CCN(CC)Cc1cc(O)c(CN(CC)CC)cc1O the results were Pol iota inh inconclusive, Pol kappa inh-1 8.9µM, Pol eta inh-1 50µM, POLB inh 3.5µM, PI5P4K alpha inh inactive, WRN inhibitor 50µM and Pol eta inh-2 inconclusive.
O=C1CC(c2ccccc2)CC2=C1C1(CCCC1)N=C(Nc1nc3ccccc3o1)N2 (stereo not given) was read as HEK293 tox inactive.
For CCn1ccc2cc(S(=O)(=O)N3CCC(C(=O)NCC(C)c4ccccc4)CC3)ccc21 (stereo not given) the results were Pol iota inh inactive, Pol kappa inh-1 inactive, Pol eta inh-1 inactive and POLB inh inactive.
Cc1cccc(C(=O)n2nc(-c3ccco3)nc2NCc2ccccc2)c1 was read as Pol iota inh inactive, Pol kappa inh-1 inactive, Pol eta inh-1 inactive and POLB inh inactive.
Screening Cc1ccc(C(=O)O/N=C(\N)c2ccccn2)cc1C returned Pol iota inh inactive, Pol kappa inh-1 inactive, Pol eta inh-1 inactive, POLB inh inactive, PI5P4K alpha inh inactive and WRN inhibitor inactive.
`O=C(Nc1ccc(Cl)cc1Cl)c1cc(S(=O)(=O)N2CCN(c3ccccc3F)CC2)ccc1F` gave Pol iota inh inactive, Pol kappa inh-1 inactive, Pol eta inh-1 inactive and POLB inh inactive.
O=C1OC(C(=O)O)Cc2ccccc21 (stereo not given) was read as Pol iota inh inactive, Pol kappa inh-1 inactive, Pol eta inh-1 inactive, POLB inh inactive, WRN inhibitor inactive, GALK confirm inactive, Redox cycling inactive and HEK293 tox inactive.
